# Measurements published in ChEMBL document CHEMBL3988442, “University of Dundee, Small-Polar-MMV Screening Library” (2021).
# For some of these results: Results with a measured potency or affinity are listed apart.
# Experiments:
# Design in all cases: scale not given: direction of the effect not stated beside the values
# [1] = target: Protein translocase subunit SecA (Escherichia coli (strain K12)) (UniProt P10408); test: Assay to Identify E. coli SecA ATPase Inhibitors; format: functional; details: 30 µM
# Sequence of Protein translocase subunit SecA (Escherichia coli (strain K12)) (P10408 whole entry): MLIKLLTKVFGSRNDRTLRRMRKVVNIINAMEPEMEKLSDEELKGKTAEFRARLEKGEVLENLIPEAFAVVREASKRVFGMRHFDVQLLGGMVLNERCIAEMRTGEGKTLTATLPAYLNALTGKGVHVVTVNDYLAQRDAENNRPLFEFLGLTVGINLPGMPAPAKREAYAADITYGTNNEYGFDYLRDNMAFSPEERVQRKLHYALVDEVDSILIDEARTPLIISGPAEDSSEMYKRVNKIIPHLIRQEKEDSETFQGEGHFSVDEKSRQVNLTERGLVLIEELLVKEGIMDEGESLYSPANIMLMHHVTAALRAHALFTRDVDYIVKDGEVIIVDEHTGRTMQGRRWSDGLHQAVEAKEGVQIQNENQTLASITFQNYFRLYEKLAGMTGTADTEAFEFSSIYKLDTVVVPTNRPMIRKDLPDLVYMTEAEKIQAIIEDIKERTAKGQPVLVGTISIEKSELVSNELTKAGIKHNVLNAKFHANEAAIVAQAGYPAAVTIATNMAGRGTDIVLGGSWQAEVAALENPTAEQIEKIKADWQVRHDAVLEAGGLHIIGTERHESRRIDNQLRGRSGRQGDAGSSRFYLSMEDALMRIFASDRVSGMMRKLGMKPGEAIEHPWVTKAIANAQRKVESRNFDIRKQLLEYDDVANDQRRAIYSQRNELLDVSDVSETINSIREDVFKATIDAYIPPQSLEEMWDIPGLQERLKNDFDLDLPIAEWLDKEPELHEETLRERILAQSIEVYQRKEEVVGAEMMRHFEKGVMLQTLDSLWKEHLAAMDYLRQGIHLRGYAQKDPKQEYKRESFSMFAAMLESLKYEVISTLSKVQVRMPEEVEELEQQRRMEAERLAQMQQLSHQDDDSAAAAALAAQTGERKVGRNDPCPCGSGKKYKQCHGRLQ
# [2] = target: T1, Ubiquitin-activating enzyme e1, putative (Leishmania donovani (strain BPK282A1)) (UniProt E9BSI1); test: Leishmania donovani Ubiquitin Activating Enzyme (LdE1); format: functional; details: 30 µM
# T1 sequence (whole entry): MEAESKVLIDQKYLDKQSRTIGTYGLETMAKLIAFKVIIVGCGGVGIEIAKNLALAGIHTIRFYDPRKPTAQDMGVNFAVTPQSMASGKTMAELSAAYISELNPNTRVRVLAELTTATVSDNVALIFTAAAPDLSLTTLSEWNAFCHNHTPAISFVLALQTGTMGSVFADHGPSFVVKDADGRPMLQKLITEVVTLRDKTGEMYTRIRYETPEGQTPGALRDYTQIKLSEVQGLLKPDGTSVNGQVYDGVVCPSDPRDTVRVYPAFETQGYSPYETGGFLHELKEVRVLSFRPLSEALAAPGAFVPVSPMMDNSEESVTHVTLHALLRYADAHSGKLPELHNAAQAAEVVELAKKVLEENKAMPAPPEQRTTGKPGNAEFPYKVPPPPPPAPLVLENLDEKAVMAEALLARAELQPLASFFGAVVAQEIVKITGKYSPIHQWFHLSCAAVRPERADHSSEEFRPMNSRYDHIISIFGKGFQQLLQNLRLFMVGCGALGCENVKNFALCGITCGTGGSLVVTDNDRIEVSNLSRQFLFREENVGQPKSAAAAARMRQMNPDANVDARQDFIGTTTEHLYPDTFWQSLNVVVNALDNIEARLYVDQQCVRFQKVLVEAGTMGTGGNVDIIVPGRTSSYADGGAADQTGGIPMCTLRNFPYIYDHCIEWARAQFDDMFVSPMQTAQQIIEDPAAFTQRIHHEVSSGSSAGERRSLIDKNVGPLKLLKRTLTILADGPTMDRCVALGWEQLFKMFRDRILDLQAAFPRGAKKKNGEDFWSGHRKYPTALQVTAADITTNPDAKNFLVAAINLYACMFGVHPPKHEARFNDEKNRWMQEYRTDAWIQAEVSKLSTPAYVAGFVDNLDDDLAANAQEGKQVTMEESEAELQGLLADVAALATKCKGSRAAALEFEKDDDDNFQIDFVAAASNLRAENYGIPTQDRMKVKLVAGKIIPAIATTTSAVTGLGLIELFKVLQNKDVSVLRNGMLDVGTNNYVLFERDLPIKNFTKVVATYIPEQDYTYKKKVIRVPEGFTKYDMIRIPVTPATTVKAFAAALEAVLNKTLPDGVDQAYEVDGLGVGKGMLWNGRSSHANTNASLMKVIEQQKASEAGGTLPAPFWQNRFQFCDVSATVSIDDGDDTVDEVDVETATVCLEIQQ
# [3] = target: AMP-activated protein kinase, AMPK (Homo sapiens) (UniProt P54646+O43741+P54619+Q9UGJ0+Q9Y478+Q13131+Q9UGI9); test: AMP-dependent Kinase enzyme assay. An in vitro enzyme assay that detects ADP turnover that is directly proportional to AMPK activity. This uses naive AMPK that is activated during the assay with MK-8722; format: functional; details: 30 µM
# [4] = target: Sialic acid-binding Ig-like lectin 9 (Homo sapiens) (UniProt Q9Y336); test: Hs-Siglec9 ALPHAscreen SOP 20170721; details: 10 µM
# Sequence of Sialic acid-binding Ig-like lectin 9 (Homo sapiens) (Q9Y336 whole entry): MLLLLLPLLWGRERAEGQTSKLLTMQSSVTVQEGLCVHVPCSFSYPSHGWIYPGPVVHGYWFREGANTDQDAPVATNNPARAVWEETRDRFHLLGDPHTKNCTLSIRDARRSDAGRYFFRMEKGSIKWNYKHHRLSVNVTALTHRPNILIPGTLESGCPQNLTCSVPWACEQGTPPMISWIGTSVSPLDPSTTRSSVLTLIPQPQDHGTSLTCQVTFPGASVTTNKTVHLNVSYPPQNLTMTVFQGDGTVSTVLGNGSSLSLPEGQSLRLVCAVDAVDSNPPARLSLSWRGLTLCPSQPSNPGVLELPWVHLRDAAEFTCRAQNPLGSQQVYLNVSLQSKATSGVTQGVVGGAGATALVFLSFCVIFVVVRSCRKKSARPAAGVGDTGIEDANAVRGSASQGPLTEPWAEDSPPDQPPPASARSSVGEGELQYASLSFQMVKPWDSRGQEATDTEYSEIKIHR
# Trypanosoma cruzi = test: Trypanosoma cruzi phosphomannomutase and mannose-1-phosphate guanylyltransferase assay; format: functional; details: 10 µM
# [5] = target: T2, Arginase-2, mitochondrial (Homo sapiens) (UniProt P78540); test: in vitro enzyme assay to detect the production of urea directly proportional to the activity of Arginase II; format: functional; details: 33.3 µM; further: in the data most compounds retested in dose-response had high values
# T2 sequence (whole entry): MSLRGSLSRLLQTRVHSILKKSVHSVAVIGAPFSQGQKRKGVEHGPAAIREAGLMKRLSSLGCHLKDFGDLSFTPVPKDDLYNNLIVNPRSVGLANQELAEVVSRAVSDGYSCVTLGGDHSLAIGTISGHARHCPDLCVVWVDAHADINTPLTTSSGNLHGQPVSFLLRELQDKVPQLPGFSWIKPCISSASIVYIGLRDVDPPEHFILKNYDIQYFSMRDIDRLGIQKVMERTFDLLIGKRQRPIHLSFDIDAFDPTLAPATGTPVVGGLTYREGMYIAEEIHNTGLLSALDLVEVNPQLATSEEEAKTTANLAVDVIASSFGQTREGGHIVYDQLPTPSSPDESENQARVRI
# [6] = target: T3, Proteasome subunit beta (Trypanosoma cruzi) (UniProt O96673); test: Trypanosoma cruzi proteasome chymotrypsin-like activity (TcProtChymo) assay.; further: in the data most compounds retested in dose-response had high values; format: functional; details: 9.37 µM
# T3 sequence (whole entry): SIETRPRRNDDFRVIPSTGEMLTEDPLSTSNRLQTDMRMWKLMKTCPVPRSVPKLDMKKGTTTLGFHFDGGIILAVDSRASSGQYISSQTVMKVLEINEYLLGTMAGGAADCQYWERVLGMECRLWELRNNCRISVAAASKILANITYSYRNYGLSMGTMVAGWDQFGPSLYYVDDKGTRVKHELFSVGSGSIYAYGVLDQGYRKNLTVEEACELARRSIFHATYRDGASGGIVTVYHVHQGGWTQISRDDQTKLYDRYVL
# Homo sapiens = species: Homo sapiens; test: To identify inhibition of the IFN signalling (Jak-Stat) pathway via expression of an eGFP reporter gene under the control of an IFN-stimulated response element (ISRE) containing MxA promoter.; format: functional; details: 30 µM
# [7] = target: T4, Tyrosyl-tRNA synthetase, putative (Trypanosoma cruzi (strain CL Brener)) (UniProt Q4DSP6); test: Trypanosoma cruzi tyrosyl tRNA synthetase (TcYRS) _High Tyrosine SOP; format: functional; details: 30 µM; further: in the data most compounds retested in dose-response had high values
# T4 sequence (whole entry): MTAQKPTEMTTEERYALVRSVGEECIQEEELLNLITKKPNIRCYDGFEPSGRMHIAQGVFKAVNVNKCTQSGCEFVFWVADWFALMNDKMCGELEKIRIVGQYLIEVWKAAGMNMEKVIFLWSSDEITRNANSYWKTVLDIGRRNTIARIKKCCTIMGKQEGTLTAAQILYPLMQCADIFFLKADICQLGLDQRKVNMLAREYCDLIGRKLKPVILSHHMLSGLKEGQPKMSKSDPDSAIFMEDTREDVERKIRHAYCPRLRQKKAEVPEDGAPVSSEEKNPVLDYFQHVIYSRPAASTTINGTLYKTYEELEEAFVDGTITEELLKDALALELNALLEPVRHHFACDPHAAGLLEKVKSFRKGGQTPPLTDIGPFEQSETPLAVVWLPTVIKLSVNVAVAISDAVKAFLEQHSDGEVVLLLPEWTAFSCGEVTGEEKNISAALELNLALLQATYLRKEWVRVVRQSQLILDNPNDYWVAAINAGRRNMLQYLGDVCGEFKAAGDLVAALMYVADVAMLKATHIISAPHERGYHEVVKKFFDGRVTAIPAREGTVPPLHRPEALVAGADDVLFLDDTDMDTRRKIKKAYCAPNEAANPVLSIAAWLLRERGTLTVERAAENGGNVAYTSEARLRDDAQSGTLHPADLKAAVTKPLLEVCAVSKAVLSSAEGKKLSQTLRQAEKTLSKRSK
# [8] = target: T4, Tyrosyl-tRNA synthetase, putative (Trypanosoma cruzi (strain CL Brener)); test: Trypanosoma cruzi tyrosyl tRNA synthetase (TcYRS) SOP; format: functional; details: 30 µM
# [9] = target: Chromo domain-containing protein 1 (Saccharomyces cerevisiae (strain ATCC 204508 / S288c) (Baker's yeast)) (UniProt P32657); test: ScCHD-1 Enzyme Inhibition Assay; format: functional; details: 30 µM; further: in the data most compounds retested in dose-response had high values
# Sequence of Chromo domain-containing protein 1 (Saccharomyces cerevisiae (strain ATCC 204508 / S288c) (Baker's yeast)) (P32657 whole entry, the tested form may be a part): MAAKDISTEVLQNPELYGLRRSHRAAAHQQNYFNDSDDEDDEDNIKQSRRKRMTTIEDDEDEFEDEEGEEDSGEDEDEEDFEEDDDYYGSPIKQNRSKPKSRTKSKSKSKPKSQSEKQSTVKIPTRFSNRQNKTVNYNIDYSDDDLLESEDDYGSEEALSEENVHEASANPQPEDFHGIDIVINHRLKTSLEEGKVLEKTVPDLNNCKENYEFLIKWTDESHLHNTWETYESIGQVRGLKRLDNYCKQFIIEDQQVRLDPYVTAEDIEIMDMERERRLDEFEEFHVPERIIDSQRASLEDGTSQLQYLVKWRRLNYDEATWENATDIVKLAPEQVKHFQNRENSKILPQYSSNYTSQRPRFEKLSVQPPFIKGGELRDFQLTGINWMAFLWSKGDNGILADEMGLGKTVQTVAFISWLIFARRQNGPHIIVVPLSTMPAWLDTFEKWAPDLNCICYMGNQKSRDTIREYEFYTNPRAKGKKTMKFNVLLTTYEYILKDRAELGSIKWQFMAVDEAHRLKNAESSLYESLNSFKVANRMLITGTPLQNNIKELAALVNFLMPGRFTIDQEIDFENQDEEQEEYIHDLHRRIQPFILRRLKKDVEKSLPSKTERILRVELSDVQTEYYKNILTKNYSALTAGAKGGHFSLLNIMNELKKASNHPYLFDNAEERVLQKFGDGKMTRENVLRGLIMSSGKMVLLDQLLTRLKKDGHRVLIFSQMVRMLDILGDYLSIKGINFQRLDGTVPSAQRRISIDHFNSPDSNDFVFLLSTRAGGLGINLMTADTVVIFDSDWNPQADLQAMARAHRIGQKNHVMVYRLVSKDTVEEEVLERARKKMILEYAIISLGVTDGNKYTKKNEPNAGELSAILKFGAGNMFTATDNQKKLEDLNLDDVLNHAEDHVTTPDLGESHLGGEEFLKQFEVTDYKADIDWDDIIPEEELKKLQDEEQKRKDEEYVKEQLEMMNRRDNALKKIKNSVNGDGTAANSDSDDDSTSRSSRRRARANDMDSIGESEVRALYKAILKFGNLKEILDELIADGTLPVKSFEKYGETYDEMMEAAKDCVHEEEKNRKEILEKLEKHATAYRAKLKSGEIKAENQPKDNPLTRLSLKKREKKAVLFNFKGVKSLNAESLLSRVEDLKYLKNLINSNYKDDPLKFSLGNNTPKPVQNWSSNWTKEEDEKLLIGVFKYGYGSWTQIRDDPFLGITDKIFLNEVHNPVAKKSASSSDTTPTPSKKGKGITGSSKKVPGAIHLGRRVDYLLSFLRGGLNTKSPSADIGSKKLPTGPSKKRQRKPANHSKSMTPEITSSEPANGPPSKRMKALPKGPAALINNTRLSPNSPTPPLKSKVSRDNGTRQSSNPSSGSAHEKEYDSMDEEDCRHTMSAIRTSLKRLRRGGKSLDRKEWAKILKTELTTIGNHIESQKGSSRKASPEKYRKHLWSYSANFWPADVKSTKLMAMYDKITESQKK
Compound,Percent Effect [1],Percent Effect [2],Percent Effect [3],Percent Effect [4],Percent Effect (Trypanosoma cruzi),Percent Effect [5],Percent Effect [6],Percent Effect (Homo sapiens),Percent Effect [7],Percent Effect [8],Percent Effect [9]
CCOCC(=O)N1C[C@@H](O)[C@H](N(C)Cc2ccc(OC)cc2)C1,-3.53%,4.05%,6.78%,3.17%,-1.19%,0.232%,9.05%,6.37%,5.38%,9.09%,-14.5%
Cn1cnc2c1C(COCC1CC1)CN(Cc1ccsc1)C2 (stereo not given),-1.29%,13%,3.5%,-4.76%,-1.68%,7.1%,20.2%,6.71%,6.35%,11.5%,-6.29%
Cn1cnc2c1C(COCC1CCOCC1)CN(C(=O)c1ccoc1)C2 (stereo not given),1.37%,18.7%,4.82%,-8.07%,1.38%,-1.63%,14.5%,-17.8%,1.06%,6.41%,-5.31%
CN(C)C(=O)N1CCn2nc(CNC(=O)CCC(F)(F)F)cc2C1,0.369%,6.94%,-0.273%,2.6%,4.18%,13.7%,10.3%,15%,6.32%,15.4%,-4.37%
CN(CCC(F)(F)F)C(=O)[C@H]1CSCN1C(=O)OC(C)(C)C,-4.76%,0%,3.13%,1.23%,8.03%,0%,1.77%,-11.9%,1.07%,2.5%,-1.07%
COCC1CN(C(=O)c2ccoc2C)Cc2nccn2C1 (stereo not given),-6.75%,0%,10.2%,-5.59%,-6.3%,0.233%,2.03%,12.3%,-3.19%,1.28%,-4.85%
Cc1cccc(NC2CCN(C(=O)Nc3cc(C)on3)CC2)n1,-3.9%,12.7%,-3.67%,8.79%,5.57%,0.76%,1.39%,-22.6%,4.43%,16.5%,-8.82%
Cc1nn(CC(=O)N2CCN(c3ccccc3F)CC2)c(C)c1Cl,0.317%,15.6%,4.64%,2.9%,1.87%,-24.8%,25.5%,9.79%,4.3%,23.5%,1.69%
CCOCC(O)CN1CCN(C(=O)c2ccccc2Cl)CC1 (stereo not given),-5.28%,5.26%,5.55%,2.24%,0%,2.3%,-3.17%,-0.893%,1.47%,7.32%,4.97%
CS(=O)(=O)N1CCc2nc(NC(=O)Nc3c(F)cccc3F)sc2C1,-4.94%,-11%,-0.62%,-0.122%,-5.49%,0%,4.97%,1.79%,4.3%,12.5%,1.62%
Cc1nc(C)c(C(=O)N2CCCC2c2nnc3n2CCCCC3)s1 (stereo not given),-2.68%,13.5%,-4.05%,1.58%,0.586%,5.42%,14.3%,3.62%,11.9%,11%,-0.436%
c1cnn(CC2CN(Cc3ccc(-n4ccnc4)cc3)CCO2)c1 (stereo not given),-2.02%,17.7%,-6.89%,4.49%,3.68%,0.76%,6.14%,0.886%,9.36%,24.1%,-2.59%
CC(Cn1ccnc1)NC(=O)NCCc1ccc2c(c1)OCCO2 (stereo not given),-3.57%,18.2%,-10.2%,-0.77%,-10.1%,0.712%,15.7%,31.7%,4.85%,2.44%,-8.39%
CCN(CC(=O)NC)C(=O)Cc1nc(-c2ccco2)oc1C,-8.15%,5.33%,-6.53%,3.51%,0.876%,5.73%,16.9%,10.7%,8.2%,13.6%,-5.99%
CN(C)C(=O)CCCNC(=O)C(c1cccc(F)c1)N(C)C (stereo not given),0.633%,13.5%,-10.5%,5.14%,5.41%,-1.43%,11.7%,24.9%,10.1%,12.2%,-1.94%
Cc1n[nH]c(C)c1NC(=O)CN1CCOC(Cn2cccn2)C1 (stereo not given),-4.71%,2.6%,7.29%,-4.25%,6.95%,-4%,8.16%,10.5%,3.81%,9.41%,-16.3%
COc1ccc(C(O)CNC(=O)NCc2csc(C)n2)cc1 (stereo not given),-3.31%,18.9%,1.28%,1.81%,6.41%,-2.03%,19.6%,11.3%,7.92%,-8.54%,-6.16%
Cc1cccc(CS(=O)(=O)NCC(O)Cc2ccccc2)c1 (stereo not given),-3.31%,5.48%,-2.41%,8.56%,3.33%,10.4%,11.2%,7.9%,5.38%,12.5%,-5.28%
Cc1nccnc1N1CC[C@@H](NC(=O)c2cnccn2)[C@H](O)C1,-5.54%,13.5%,-3.54%,17.2%,7.53%,2.86%,3.62%,2.71%,2.65%,14.6%,-0.902%
CN(C)C(=O)N1CCN(Cc2nnc(C(C)(C)C)o2)CC1,-0.665%,-5.41%,0.51%,3.54%,0%,1.91%,1.55%,-1.07%,-1.59%,0%,-0.0145%
